In the supplement of paper PMC11732987, “Enantioselective OTUD7B fragment discovery through chemoproteomics screening and high-throughput optimisation” (Communications Chemistry, 2025):

What was measured:
Assay in all cases: log2 ratio of Biotin-Ahx-Ub-VS probe labelling (fragment/DMSO); higher = less target engagement (more negative = stronger competition), active = hit call of the paper (q ≤ 0.05, log2 ratio ≤ -1)
Details in all cases: compound concentration: 200 uM; treatment time: 3 h
ALG13 = molecular target: T1, ALG13 (UniProt Q9NP73)
T1 sequence (whole entry): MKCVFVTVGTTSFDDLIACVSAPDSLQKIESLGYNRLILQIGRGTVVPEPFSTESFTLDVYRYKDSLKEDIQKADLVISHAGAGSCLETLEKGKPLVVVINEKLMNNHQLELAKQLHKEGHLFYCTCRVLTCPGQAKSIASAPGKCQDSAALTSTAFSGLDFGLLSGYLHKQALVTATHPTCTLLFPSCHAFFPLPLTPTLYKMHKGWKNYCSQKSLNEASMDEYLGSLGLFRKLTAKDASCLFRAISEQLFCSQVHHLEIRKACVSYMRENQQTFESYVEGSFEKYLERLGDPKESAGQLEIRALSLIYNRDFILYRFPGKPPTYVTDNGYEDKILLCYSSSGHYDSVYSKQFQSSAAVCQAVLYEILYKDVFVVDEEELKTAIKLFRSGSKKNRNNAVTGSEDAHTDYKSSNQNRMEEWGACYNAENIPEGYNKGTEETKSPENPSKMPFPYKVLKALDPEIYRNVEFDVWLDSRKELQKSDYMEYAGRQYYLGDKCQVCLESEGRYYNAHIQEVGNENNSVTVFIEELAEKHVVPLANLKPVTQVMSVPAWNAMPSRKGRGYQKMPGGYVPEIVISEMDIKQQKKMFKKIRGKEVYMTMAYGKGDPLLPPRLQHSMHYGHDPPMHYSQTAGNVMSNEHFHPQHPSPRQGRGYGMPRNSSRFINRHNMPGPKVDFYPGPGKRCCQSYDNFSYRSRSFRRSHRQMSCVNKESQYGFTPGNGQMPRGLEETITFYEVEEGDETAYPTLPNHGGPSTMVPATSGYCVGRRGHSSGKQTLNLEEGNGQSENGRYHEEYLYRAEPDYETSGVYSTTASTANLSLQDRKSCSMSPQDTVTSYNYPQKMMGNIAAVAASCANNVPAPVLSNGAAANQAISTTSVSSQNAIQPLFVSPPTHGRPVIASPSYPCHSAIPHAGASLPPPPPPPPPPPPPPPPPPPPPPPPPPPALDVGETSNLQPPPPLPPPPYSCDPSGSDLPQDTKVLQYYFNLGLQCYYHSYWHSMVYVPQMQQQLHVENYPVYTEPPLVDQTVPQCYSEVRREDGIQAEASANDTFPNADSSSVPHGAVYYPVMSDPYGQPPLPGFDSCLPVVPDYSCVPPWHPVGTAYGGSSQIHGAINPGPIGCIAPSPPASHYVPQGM
Outline: (§1)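 HEK293T lysate (495 µg per sample, in Tris/CHAPS/IGEPAL buffer with protease inhibitors) was exposed in triplicate for 3 h to fragment at 200 µM or to vehicle, then to Biotin-Ahx-Ub-VS at 0.5 µM final for 1 h. Labelled DUBs were enriched on NeutrAvidin, digested with LysC and trypsin, and analysed by diaPASEF LC-MS/MS. Spectronaut label-free quantities were normalised to the global median, and values are average log2 ratios of fragment over vehicle from an unpaired t-test. Only proteins with ≥2 unique peptides were used.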

ATXN3 = ATXN3 (UniProt P54252)
Chain of ATXN3 (P54252 whole entry): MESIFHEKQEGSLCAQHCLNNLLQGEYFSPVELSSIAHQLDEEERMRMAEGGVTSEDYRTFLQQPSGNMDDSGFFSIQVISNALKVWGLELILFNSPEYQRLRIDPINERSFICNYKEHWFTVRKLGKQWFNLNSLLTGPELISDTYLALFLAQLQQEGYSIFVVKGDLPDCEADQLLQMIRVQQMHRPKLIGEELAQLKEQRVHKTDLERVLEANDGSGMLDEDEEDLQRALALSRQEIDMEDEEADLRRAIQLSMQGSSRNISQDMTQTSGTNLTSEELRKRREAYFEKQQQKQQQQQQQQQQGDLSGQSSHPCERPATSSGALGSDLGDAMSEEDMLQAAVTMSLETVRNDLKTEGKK
Outline: as §1

BAP1 = molecular target: T2, BAP1 (UniProt Q92560)
T2 sequence (whole entry): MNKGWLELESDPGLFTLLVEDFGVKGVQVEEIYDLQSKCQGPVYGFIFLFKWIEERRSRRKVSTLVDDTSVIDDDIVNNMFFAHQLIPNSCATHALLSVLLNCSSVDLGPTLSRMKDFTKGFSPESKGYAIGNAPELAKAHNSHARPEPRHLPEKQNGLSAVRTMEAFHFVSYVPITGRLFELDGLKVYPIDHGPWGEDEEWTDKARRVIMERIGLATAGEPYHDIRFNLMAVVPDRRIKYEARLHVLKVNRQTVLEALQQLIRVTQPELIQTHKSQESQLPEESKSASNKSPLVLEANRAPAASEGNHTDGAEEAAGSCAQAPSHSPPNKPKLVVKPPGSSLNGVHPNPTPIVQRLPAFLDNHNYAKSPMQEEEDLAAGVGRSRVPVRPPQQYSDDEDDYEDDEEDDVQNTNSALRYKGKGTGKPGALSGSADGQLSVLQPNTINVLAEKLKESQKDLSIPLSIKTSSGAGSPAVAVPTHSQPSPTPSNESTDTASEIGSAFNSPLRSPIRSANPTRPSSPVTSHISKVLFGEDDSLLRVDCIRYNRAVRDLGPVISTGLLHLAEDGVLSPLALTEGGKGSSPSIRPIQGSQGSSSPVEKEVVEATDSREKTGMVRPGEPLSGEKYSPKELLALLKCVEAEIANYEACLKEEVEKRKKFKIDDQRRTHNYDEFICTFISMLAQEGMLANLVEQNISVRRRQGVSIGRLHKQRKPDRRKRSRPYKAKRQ
Outline: as §1

EIF3F = EIF3F (UniProt O00303)
Chain of EIF3F (O00303 whole entry): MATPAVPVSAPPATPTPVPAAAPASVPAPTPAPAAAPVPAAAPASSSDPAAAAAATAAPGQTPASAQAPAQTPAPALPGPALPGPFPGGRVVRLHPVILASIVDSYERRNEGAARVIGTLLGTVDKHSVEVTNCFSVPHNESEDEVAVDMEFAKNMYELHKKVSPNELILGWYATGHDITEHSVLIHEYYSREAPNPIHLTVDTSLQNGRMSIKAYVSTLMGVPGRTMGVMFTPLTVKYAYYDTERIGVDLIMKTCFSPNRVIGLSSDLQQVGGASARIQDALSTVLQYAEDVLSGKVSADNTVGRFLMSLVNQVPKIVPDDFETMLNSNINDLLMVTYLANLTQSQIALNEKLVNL
Outline: as §1

EIF3H = EIF3H (UniProt O15372)
Chain of EIF3H (O15372 whole entry): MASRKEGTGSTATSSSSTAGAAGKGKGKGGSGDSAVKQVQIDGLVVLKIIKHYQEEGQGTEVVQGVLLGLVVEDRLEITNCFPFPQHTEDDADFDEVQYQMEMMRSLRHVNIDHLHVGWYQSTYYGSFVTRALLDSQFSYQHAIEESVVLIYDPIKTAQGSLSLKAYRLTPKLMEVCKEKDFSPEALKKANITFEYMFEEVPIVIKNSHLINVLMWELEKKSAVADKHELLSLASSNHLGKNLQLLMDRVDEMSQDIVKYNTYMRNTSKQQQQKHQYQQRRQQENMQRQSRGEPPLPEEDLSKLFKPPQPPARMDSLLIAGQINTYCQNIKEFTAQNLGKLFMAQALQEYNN
Outline: as §1

FAM105A = molecular target: T3, FAM105A (UniProt Q9NUU6)
T3 sequence (whole entry): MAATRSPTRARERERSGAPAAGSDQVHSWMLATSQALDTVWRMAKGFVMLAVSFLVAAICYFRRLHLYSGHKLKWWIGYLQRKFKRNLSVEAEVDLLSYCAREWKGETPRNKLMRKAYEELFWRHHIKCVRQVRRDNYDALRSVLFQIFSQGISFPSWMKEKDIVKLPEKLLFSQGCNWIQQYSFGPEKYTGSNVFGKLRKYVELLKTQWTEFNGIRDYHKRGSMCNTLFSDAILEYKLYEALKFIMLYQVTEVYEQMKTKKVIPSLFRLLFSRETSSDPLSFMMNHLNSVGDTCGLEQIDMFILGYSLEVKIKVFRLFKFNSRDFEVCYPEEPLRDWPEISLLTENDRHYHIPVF
Outline: as §1

OTUB1 = OTUB1 (UniProt Q96FW1)
Chain of OTUB1 (Q96FW1 whole entry): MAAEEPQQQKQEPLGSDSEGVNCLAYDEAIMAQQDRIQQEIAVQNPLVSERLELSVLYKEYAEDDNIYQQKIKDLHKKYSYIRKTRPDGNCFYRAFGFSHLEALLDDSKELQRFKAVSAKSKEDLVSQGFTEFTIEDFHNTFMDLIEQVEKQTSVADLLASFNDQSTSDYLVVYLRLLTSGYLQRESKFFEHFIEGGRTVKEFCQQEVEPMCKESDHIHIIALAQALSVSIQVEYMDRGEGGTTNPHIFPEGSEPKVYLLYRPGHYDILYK
Outline: as §1

OTUD4 = molecular target: T4, OTUD4 (UniProt Q01804)
T4 sequence (whole entry): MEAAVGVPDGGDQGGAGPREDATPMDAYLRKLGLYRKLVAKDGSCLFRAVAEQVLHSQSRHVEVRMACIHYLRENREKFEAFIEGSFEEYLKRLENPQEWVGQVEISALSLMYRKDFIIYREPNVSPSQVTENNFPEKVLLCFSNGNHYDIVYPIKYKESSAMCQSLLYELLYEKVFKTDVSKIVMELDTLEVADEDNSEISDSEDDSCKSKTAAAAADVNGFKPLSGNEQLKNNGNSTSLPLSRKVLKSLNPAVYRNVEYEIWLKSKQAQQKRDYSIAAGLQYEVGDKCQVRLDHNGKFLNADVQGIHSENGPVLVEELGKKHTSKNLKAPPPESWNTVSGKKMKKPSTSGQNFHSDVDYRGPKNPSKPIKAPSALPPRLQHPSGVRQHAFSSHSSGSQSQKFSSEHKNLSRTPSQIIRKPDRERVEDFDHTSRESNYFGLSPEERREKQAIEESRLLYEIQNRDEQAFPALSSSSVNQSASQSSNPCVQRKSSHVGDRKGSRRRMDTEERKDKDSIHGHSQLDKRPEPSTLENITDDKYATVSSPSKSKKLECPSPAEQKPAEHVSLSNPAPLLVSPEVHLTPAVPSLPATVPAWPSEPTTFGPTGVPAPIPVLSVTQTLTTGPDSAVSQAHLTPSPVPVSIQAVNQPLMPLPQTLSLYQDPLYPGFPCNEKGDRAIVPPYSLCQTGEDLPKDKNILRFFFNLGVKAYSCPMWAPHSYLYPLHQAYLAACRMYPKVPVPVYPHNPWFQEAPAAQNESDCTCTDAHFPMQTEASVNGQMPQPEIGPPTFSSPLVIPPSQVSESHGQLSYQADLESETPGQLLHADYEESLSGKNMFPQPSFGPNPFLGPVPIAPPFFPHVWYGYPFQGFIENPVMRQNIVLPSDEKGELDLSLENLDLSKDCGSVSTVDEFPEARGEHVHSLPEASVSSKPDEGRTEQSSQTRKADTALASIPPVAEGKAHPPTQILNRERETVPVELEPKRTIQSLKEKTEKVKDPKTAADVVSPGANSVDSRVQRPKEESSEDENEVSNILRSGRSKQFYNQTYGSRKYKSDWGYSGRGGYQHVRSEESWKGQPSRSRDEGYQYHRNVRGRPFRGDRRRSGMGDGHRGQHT
Outline: as §1

OTUD5 = molecular target: T5, OTUD5 (UniProt Q96G74)
T5 sequence (whole entry): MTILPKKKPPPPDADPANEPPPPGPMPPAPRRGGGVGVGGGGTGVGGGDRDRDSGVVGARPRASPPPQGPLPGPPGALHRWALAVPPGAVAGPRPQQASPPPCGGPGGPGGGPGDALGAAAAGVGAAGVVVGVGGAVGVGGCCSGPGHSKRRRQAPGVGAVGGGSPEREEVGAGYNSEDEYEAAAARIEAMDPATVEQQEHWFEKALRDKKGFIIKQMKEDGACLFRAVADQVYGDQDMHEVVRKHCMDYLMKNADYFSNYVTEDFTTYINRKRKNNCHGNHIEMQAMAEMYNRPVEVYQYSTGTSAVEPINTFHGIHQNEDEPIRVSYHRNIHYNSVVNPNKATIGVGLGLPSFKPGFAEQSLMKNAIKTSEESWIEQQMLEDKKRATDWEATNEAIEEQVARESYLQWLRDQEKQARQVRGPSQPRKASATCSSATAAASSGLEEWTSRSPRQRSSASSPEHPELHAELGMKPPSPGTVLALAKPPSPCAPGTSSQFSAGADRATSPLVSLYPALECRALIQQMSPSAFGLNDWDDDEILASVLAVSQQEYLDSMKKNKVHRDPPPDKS
Outline: as §1

Measured: log2 ratio of Biotin-Ahx-Ub-VS probe labelling

O=C(CCl)N1CC=C(c2c[nH]c3ccccc23)CC1
active: ATXN3 -1.2 | BAP1 -1.95 | OTUD5 -1.27
inactive: ALG13 -0.249 | EIF3F -0.308 | EIF3H 0.184 | FAM105A -0.087 | OTUB1 -0.218 | OTUD4 -0.412
